{
  "source": "PubChem BioAssay (NCI)",
  "note": "The panel holds about 79,000 compounds, 15% with a hit somewhere; the sample as a whole holds those more often. A number with no mark means an inactive call. No stated cut-off is given here; in the data, active means growth inhibition above about 70%; inactive means the rest.",
  "data": [
    {"test": "NCI Yeast Anticancer Drug Screen. Data for the mlh1 rad18 strain (AID 175)", "conditions": "S. cerevisiae mlh1 rad18 strain growth inhibition; at 50.0 µM; hits give high values", "summary_of_the_method": "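Vehicle-treated cultures served as the reference for growth inhibition in a yeast strain carrying DNA damage repair alterations exposed to each compound.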", "units": {"growth inhibition": "%"}, "values": [
      {"smiles": "N#C/C(=C\\c1ccc2c(c1)OCO2)c1ccccc1", "growth inhibition": 24.1},
      {"smiles": "CN1CCCN(C(c2ccccc2)c2ccc(Cl)cc2)CC1", "note": "(centres undefined)", "growth inhibition": 10.5},
      {"smiles": "OCC1CCC(O)C(CO)N1", "note": "(centres undefined)", "growth inhibition": -15.8},
      {"smiles": "CCCCOC(=O)c1ccc(NC(=O)CCl)cc1", "growth inhibition": 43.4},
      {"smiles": "COc1ccc(NNS(=O)(=O)O)cc1", "growth inhibition": 4},
      {"smiles": "C=CCC(OC(C)=O)c1ccc(OC)c(OC)c1", "note": "(centres undefined)", "growth inhibition": 9.5},
      {"smiles": "COc1cccc(C(=O)O)c1OC", "growth inhibition": 0},
      {"smiles": "COc1ccc(-c2csc(NC(=O)Nc3nc(-c4ccc(OC)cc4)cs3)n2)cc1", "growth inhibition": 1.4},
      {"smiles": "C=CCNC(=S)N/C=C(/C(=O)c1ccccc1)c1ccccc1", "growth inhibition": -53.6},
      {"smiles": "O=C(NCc1ccccc1)/C(=C/c1ccccc1)NC(=O)c1ccccc1", "growth inhibition": -42.5},
      {"smiles": "c1cc(CNCCNCc2ccncc2)ccn1", "growth inhibition": -34.5},
      {"smiles": "Nc1ccn(C2OC(CO)C(O)C2F)c(=O)n1", "note": "(centres undefined)", "growth inhibition": -6.95},
      {"smiles": "C=COC(=O)CCOCC(CC)CCCC", "note": "(centres undefined)", "growth inhibition": -6.55},
      {"smiles": "CCOC(=O)CO", "growth inhibition": 18.9},
      {"smiles": "O=C(NCCc1ccccc1)/C(=C\\c1ccc(Cl)cc1Cl)NC(=O)c1ccccc1", "growth inhibition": 13.9},
      {"smiles": "N#Cc1ccc2nc[nH]c2c1", "growth inhibition": 17.9},
      {"smiles": "CCOc1ccc(C(=O)NCC(C)C)cc1", "growth inhibition": -13.7},
      {"smiles": "c1ccc2[nH]c(Cc3nc4ccccc4[nH]3)nc2c1", "growth inhibition": 10.2},
      {"smiles": "Cc1ccc(/C=N/NC(N)=S)s1", "growth inhibition": 48.5}
    ]}
  ]
}
